This is part of a sample that, as a whole, favours compounds with a hit. Of some 83,000 tested, about 20% had one in any assay.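 Treatment: one concentration, 48 hours, 96-well format. Scoring: percent growth, with anything below 10 considered active.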 Calls of active or inactive are those of the source.

The first assay relates to IGROV1 ovarian. In words: NCI-60 one-dose screen, 48 h (100 = growth as untreated, 0 = no growth, -100 = all killed). Conditions: 10 µM.
Take `COc1cccc2c1C(=O)c1c(O)c3c(c(O)c1C2=O)C[C@@](O)(C(=O)COC(=O)c1cccnc1)C[C@@H]3OC1CC(N)C(O)C(C)O1` (stereo partly specified): the growth is -12.4% (active).

For the molecule `COc1ccc(/C(=C/c2cc(OC)c(OC)cc2[N+](=O)[O-])C(=O)O)cc1`, the growth is 107% (inactive).

For `Nc1ccccc1NC(=O)CCCCCCC(=O)Nc1ccc2c(c1)/C(=C/c1ccc[nH]1)C(=O)N2`, the growth is 49.7% (inactive).

Consider `CCOC(=O)c1c(C)n(-c2ccc(Cl)cc2)c2ccc(OC(=O)/C=C/c3ccccc3)cc12`, for which the growth is 88.3% (inactive).

For the molecule `Cc1nnc2c3nnc(-c4ccc(Cl)cc4)n3c3ccccc3n12`, the growth was 91.8% (inactive).

Consider `CCOc1ccc2c(c1)CC[C@@H]1[C@@H]2CC[C@]2(C)[C@@H](O)[C@@H](O)C[C@@H]12`, for which the growth was 106% (inactive).

In the case of `COC(=O)[C@]12CC[C@@H](C)[C@H](C)[C@@H]1C1=CC[C@@H]3[C@@]4(C)CC(=O)[C@H](O)[C@@](C)(CO)[C@@H]4C(=O)C[C@@]3(C)[C@]1(C)CC2`, the growth is -27.7% (active).

Regarding `CCCCn1c(=O)[nH]c2c(c1=O)C(c1ccc(Cl)cc1)c1c([nH]c(=O)n(CCCC)c1=O)N2`, the growth was 102% (inactive).

`CCC(CCNc1cc(OC)cc2cccnc12)CN1C(=O)c2ccccc2C1=O` (stereo unspecified): the growth is 113% (inactive).

Take `COc1ccc(C(=O)c2sc3nc(-c4cccs4)ccc3c2N)cc1OC`: the growth was 63.3% (inactive).

As for `O=C/C=C/c1ccc([N+](=O)[O-])cc1Cl`, the growth was 82.5% (inactive).

Turning to `C/C(=N\NC(=O)c1sc(=S)n(C)c1N)c1cc2ccccc2o1`, the growth is 37.5% (inactive).

For `Cc1ccc(-c2cc(C(=O)Nc3ccc(S(=O)(=O)N4CCCCC4)cc3)[nH]n2)c(O)c1`, the growth is 68.8% (inactive).

In the case of `CC(=O)OC1Oc2ccccc2-c2oc(=O)c(-c3ccc(F)cc3)cc21` (stereo unspecified), the growth is 59.8% (inactive).

For the molecule `COc1ccc(Nc2nc(NCc3ccccc3)c3ccccc3n2)cc1`, the growth is 42.5% (inactive).

With `CCOC(=O)c1c(O)c2cc(-c3ccccc3)nc(OCC)c2c(=O)n1C`, the growth is 69.8% (inactive).

With `CC(=O)Oc1c(C)c(C)c2c(c1C)CCC(C)(CC(=O)OCCCCCCCCCCC[P+](c1ccccc1)(c1ccccc1)c1ccccc1)O2` (stereo unspecified), the growth was -46.2% (active).

Regarding `Cc1ccccc1[P+](Cc1ccccc1)(c1ccccc1)c1ccccc1`, the growth was 14.3% (inactive).

The subject of a further assay is OVCAR-3 ovarian. The description is as above. Conditions: 10 µM.
`CCCOCC(O)CNCCN` (stereo unspecified): the growth was 121% (inactive).

As to `CCCC(C)c1ccc(OCCCCCCN2CCNCC2)cc1` (stereo unspecified), the growth was 62.6% (inactive).

In the case of `Nc1cc(O)cc(O)c1`, the growth is 108% (inactive).

In the case of `Cc1cc(C(C)(C)CC(C)(C)C)ccc1OCCOCC[N+](C)(C)Cc1ccccc1`, the growth was 12.9% (inactive).

For the molecule `CC(C)c1[nH]nc2c(NCc3ccc(-c4ccccn4)cc3)nc(SCCN)nc12`, the growth was 5.51% (active).

For `CC(=O)c1c(O)cc2c3c1OC(C)(C)C1CCC(C)(CC31)O2` (stereo unspecified), the growth was 93.8% (inactive).

Turning to `CN(C)CCCN1c2ccccc2Sc2ccc(C(F)(F)F)cc21`, the growth was 8.18% (active).

For `CNC(=O)c1cc(Oc2ccc(NC(=O)Nc3ccc(Cl)c(OC4CCCCC4)c3)c(F)c2)ccn1`, the growth is 33.8% (inactive).

For the molecule `O=C(Nc1cccc(F)c1)Nc1cccc(Cl)c1`, the growth is 14.4% (inactive).

On to `CCN(CC)CC(O)CNc1ccnc2cc(Cl)c(Cl)cc12` (stereo unspecified), for which the growth was 92.5% (inactive).

For `CCCCCCOc1ccc(/C=C/C(=O)c2ccc(B(O)O)cc2)cc1`, the growth was 97.1% (inactive).

For the molecule `CC1(C)CC(OCCCC[P+](c2ccccc2)(c2ccccc2)c2ccccc2)CC(C)(C)N1O`, the growth was -46.1% (active).

Turning to `Fc1cc(-c2ncc(-c3cc(F)c(F)c(F)c3)c(NC3CCCCCC3)n2)cc(F)c1F`, the growth is 110% (inactive).

For `COc1c(C)c(C)c(OC)c2c1[nH]c(=O)c1c3cccnc3cn21`, the growth is 104% (inactive).

Regarding `CC1(C)CCc2cc(-c3ccn(S(=O)(=O)c4ccc(Cl)cc4)n3)ccc2O1`, the growth was 84% (inactive).

Take `O=C(NC1CCCC1)c1ccc(N2CCC(NCc3cccc(C(F)(F)F)c3)CC2)cc1`: the growth was 90.4% (inactive).

For the molecule `CC1=CC2OC34COC3CC(OC(=O)C(F)(F)F)C4(C)C2(C)CC1` (stereo unspecified), the growth is 118% (inactive).

`CCCCOCCOCCOCc1cc2c(cc1Br)OCO2`: the growth was 111% (inactive).

Take `CCCCCCCCCCN=C(c1ccc(N(C)C)cc1)c1ccc(N(C)C)cc1`: the growth was 2.1% (active).

For `COc1cccc2c1C(=O)c1c(O)c3c(c(O)c1C2=O)C[C@@](O)(C(=O)COC(=O)c1cccnc1)C[C@@H]3OC1CC(N)C(O)C(C)O1` (stereo partly specified), the growth is -9.51% (active).

Turning to `COc1ccc(/C(=C/c2cc(OC)c(OC)cc2[N+](=O)[O-])C(=O)O)cc1`, the growth was 125% (inactive).

For the molecule `Nc1ccccc1NC(=O)CCCCCCC(=O)Nc1ccc2c(c1)/C(=C/c1ccc[nH]1)C(=O)N2`, the growth is 29.3% (inactive).

`CCOC(=O)c1c(C)n(-c2ccc(Cl)cc2)c2ccc(OC(=O)/C=C/c3ccccc3)cc12`: the growth is 77.7% (inactive).

Consider `Cc1nnc2c3nnc(-c4ccc(Cl)cc4)n3c3ccccc3n12`, for which the growth is 104% (inactive).

Regarding `CCOc1ccc2c(c1)CC[C@@H]1[C@@H]2CC[C@]2(C)[C@@H](O)[C@@H](O)C[C@@H]12`, the growth was 118% (inactive).

Regarding `COC(=O)[C@]12CC[C@@H](C)[C@H](C)[C@@H]1C1=CC[C@@H]3[C@@]4(C)CC(=O)[C@H](O)[C@@](C)(CO)[C@@H]4C(=O)C[C@@]3(C)[C@]1(C)CC2`, the growth was -27.3% (active).

For `CCCCn1c(=O)[nH]c2c(c1=O)C(c1ccc(Cl)cc1)c1c([nH]c(=O)n(CCCC)c1=O)N2`, the growth is 115% (inactive).

On to `CCC(CCNc1cc(OC)cc2cccnc12)CN1C(=O)c2ccccc2C1=O` (stereo unspecified), for which the growth was 106% (inactive).

As for `COc1ccc(C(=O)c2sc3nc(-c4cccs4)ccc3c2N)cc1OC`, the growth was 45.1% (inactive).

In the case of `O=C/C=C/c1ccc([N+](=O)[O-])cc1Cl`, the growth was 108% (inactive).

`C/C(=N\NC(=O)c1sc(=S)n(C)c1N)c1cc2ccccc2o1`: the growth is 65% (inactive).

Consider `Cc1ccc(-c2cc(C(=O)Nc3ccc(S(=O)(=O)N4CCCCC4)cc3)[nH]n2)c(O)c1`, for which the growth is 55.3% (inactive).

Take `CC(=O)OC1Oc2ccccc2-c2oc(=O)c(-c3ccc(F)cc3)cc21` (stereo unspecified): the growth was 110% (inactive).

On to `COc1ccc(Nc2nc(NCc3ccccc3)c3ccccc3n2)cc1`, for which the growth was 14.8% (inactive).

As for `CCOC(=O)c1c(O)c2cc(-c3ccccc3)nc(OCC)c2c(=O)n1C`, the growth is 103% (inactive).

`COc1ccc(-c2nnc(SCC(=O)c3ccccc3)o2)cc1`: the growth was 105% (inactive).

For the molecule `CC(=O)Oc1c(C)c(C)c2c(c1C)CCC(C)(CC(=O)OCCCCCCCCCCC[P+](c1ccccc1)(c1ccccc1)c1ccccc1)O2` (stereo unspecified), the growth is -90.5% (active).

Take `Cc1ccccc1[P+](Cc1ccccc1)(c1ccccc1)c1ccccc1`: the growth was 26.4% (inactive).
